Among the data in PubChem BioAssay AID1416 (The Scripps Research Institute Molecular Screening Center, 2008) are inhibition values, retold here.

Broadly, the inhibition is the change of the read-out against control, counted positive when it falls.

In all, about 220,000 compounds went through this assay and about 370 (0.17%) were called active. The entries come from a sample that favours actives as a whole. A number with no mark means an inactive call.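 The calls were made as follows: active = inhibition above the mean inhibition of all tested compounds plus 3 SD, set separately per screening campaign (cut at about 2.9% in these data); inactive = the rest.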

The target of the experiment is Eukaryotic translation initiation factor 2-alpha kinase 3 (Homo sapiens) (UniProt Q9NZJ5). Briefly: SEAP translation reporter rise after PERK-DD activation – CHO PERK-DD cells, SEAP luminescence, HTS, PERK inhibitor project, primary screen (AID 1416).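 Also: PERK kinase domain activated by AP20187 dimerizer at 100 nM; 0% = DMSO with dimerizer and 100% = rapamycin at 8.4 µM.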 The conditions noted are these: CHO PERK-DD fusion, at 5.6 µM, hits give high values.
Sequence of Eukaryotic translation initiation factor 2-alpha kinase 3 (Homo sapiens) (Q9NZJ5 whole entry, looked up, the tested form may be a part): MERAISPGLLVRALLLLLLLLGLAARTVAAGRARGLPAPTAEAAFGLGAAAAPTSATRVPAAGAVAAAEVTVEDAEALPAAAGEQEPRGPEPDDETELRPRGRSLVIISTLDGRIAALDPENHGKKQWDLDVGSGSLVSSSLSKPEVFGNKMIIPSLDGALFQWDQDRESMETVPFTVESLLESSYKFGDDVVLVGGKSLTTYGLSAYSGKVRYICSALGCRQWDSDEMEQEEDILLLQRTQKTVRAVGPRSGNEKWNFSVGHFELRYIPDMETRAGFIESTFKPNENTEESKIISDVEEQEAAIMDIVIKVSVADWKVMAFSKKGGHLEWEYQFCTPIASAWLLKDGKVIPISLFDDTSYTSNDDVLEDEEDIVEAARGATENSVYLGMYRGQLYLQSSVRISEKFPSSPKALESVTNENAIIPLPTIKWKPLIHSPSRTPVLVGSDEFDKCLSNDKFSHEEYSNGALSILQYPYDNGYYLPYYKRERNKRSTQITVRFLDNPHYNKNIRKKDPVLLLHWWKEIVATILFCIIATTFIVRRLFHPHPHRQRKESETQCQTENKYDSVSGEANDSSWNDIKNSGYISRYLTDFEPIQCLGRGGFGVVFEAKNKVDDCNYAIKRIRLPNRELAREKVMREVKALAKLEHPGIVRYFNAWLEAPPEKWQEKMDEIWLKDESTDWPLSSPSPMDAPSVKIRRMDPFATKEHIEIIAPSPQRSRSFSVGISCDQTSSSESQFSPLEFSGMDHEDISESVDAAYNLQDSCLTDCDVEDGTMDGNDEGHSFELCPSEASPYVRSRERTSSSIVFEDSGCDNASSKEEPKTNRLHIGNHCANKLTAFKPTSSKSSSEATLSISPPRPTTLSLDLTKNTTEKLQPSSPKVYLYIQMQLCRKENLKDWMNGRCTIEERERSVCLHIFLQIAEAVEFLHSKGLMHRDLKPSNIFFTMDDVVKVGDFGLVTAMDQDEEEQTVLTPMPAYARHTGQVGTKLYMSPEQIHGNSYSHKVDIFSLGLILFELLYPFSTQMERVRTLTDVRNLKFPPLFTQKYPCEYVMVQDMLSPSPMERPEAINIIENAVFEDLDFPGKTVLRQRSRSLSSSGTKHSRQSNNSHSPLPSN
Regarding `O=C1COc2ccc(C(=O)COC(=O)c3cccnc3Cl)cc2N1`, the inhibition is 0.94%. Under `Cc1ccccc1C1=N/C(=C/c2cccnc2)C(=O)O1` stands 0.44%; under `O=C(O)CC1(CC(=O)Nc2cccc(C(F)(F)F)c2)CCCC1`, 1.02%; under `CCSc1ccccc1C(=O)NCc1ccc(OC)cc1`, 0.41%. As to `COc1ccc(-n2c(C)nn(CC3CC3)c2=O)cc1`, the inhibition was 0.52%. Under `CC(C)CNC(=O)C(=O)Nc1ccc(N(C)C)cc1` stands 0.89%. Under `COc1cccc(-c2ccc(C#N)c(SCC(=O)NCCc3ccc(Cl)cc3)n2)c1` stands 1.75%; under `Cc1cccc(C)c1NC(=O)Nc1ccccc1-n1ccnc1`, 1.72%; under `C=C(C)C1CC=C(C)/C(=N\NC(=O)CNc2ccccc2OC)C1` (stereo not drawn), 0.13%.

On to `C=CCSC(CC)(CC)C(N)=O`, for which the inhibition was 2.98% (active). Under `CCOCCCNC(=O)C(=O)NCCCOCC` stands 0.9%; under `CC(=O)Nc1ccccc1NC(=O)c1cc(C)cc(C)c1`, 0.02%. With `CCCCn1nc(C(=O)Nc2ccc(S(=O)(=O)Nc3ncccn3)cc2)c2ccccc2c1=O`, the inhibition is 0.72%.

For `O=C(Nc1ccccc1)OCc1cc(-c2ccc(Cl)cc2)on1`, the inhibition is 3.15% (active).

In the case of `CC(C)CCSc1ncnc2c1oc1nc3c(cc12)COC(C)(C)C3`, the inhibition was -0.1%.

Take `Cn1nccc1NS(=O)(=O)c1ccc(F)cc1`: the inhibition was 0.14%. Under `C#CCNC(=O)C1=C[C@@H](c2ccccc2)[C@H](CCCO)[C@@H](OCC)O1` stands 0.82%; under `CCN(CC)CC1(O)CCN(C(=O)c2ccc(Cl)c(Cl)c2)CC1`, 1.07%. Under `CC1=C(C(=O)N(C)C)C(c2ccccc2OC(F)F)NC(=O)N1` (stereo not drawn) stands 1.73%; under `COc1ccc([N+](=O)[O-])cc1N(CC(O)Cn1nnc2ccccc21)S(=O)(=O)c1ccc(C)cc1` (stereo not drawn), -0.77%.

For the compound `CCCCc1nnc(NC(=O)CSc2nc(N)cc(=O)[nH]2)s1`, the inhibition is 0.08%. Under `CCOC(=O)Cn1c(SC)nc2sc3c(c2c1=O)CC(C)(C)OC3` stands 0.18%; under `CSc1ccc(NC(=O)/C=C/C(=O)O)cc1`, 0.87%. Under `CCOC(=O)Cc1ncccc1C(=O)Nc1ccc(OC(F)(F)F)cc1` stands 0.3%; under `CCCS(=O)(=O)N1CCC(CCOc2ccccc2)(C(=O)OCC)CC1`, -0.64%; under `O=C1C(Cc2ccc(O)cc2)NC(=S)N1Cc1ccccc1` (stereo not drawn), 3.13% (active).

For the compound `O=C(Nc1ccccc1)OCc1cn(-c2ccc(Cl)cc2)nn1`, the inhibition was 1.21%. Under `COc1ccccc1Cn1c(C)nnc1-c1cnn(C)c1N` stands 0.89%; under `CN(c1ccc(OCC(=O)NC2=NCCS2)cc1)S(=O)(=O)c1ccc(F)cc1`, 1.79%.

In the case of `CSCC[C@H](NC(=O)NCCc1ccc(F)cc1)C(=O)O`, the inhibition is 0.4%.

As to `COc1ccc(Oc2c(Cl)cnn(-c3ccccc3)c2=O)cc1`, the inhibition was 0.39%. With `CCOC(=O)CN1C(=O)N[C@@H](c2ccc(Br)cc2)C(C(C)=O)=C1C`, the inhibition is 0.08%. Under `Nc1ccc(S(=O)(=O)Nc2nccc(/C=C/c3ccc(Br)s3)n2)cc1` stands 1.17%. Consider `Cc1nn(-c2ccccc2)c(-n2cccc2)c1C(=O)O`, for which the inhibition was 0.88%. Under `CCOC(=O)Cc1cc(=O)[nH]c(=O)[nH]1` stands 1.51%. With `Cc1cc(C)n(CC(O)CN(c2ccccc2)S(=O)(=O)c2ccc3ccccc3c2)n1` (stereo not drawn), the inhibition is 0.84%. Under `Cc1c(Cl)c([N+](=O)[O-])nn1CC(=O)NCC1CCCO1` (stereo not drawn) stands 0.38%. Under `COc1cc(C(=O)N2CCN(C/C=C/c3ccccc3)CC2)cc(OC)c1C` stands -0.57%; under `CN(Cc1ccccn1)Cc1nc(-c2ccc(Cl)cc2)no1`, 0.32%; under `COCCNC(=S)N1CCC(NC(=O)C23CC4CC(CC(C4)C2)C3)CC1`, -0.41%. Under `CCOC(=O)c1ccc(NC(=O)c2cc(=O)[nH]c3ccccc23)cc1` stands 0.84%; under `CCOC(=O)c1ccc(COC(=O)CCc2nc(-c3ccccc3)c(-c3ccccc3)o2)cc1`, -0.32%; under `O=S(=O)(Nc1ncccn1)c1ccc(NS(=O)(=O)c2cccc(Cl)c2Cl)cc1`, 0.64%. As for `O=C1C=CC(=O)N1c1ccc(N2CCCCC2)cc1`, the inhibition is 3.21% (active).

Turning to `CN1CCN(c2ccc(NC(=O)c3ccc4c(c3)[nH]c(=O)n4Cc3ccc(F)cc3)cc2)CC1`, the inhibition is 0.51%.

Consider `CCCn1nnnc1NC(=O)COc1ccc(Cl)cc1C`, for which the inhibition was -0.15%.

For `COc1ccc2[nH]c(=S)cc(C)c2c1`, the inhibition is 3.26% (active). Take `CCOCCCNC(=O)Cc1cc(=O)[nH]c(=O)[nH]1`: the inhibition is 3.08% (active).

As to `O=S(=O)(c1ccc(NC(=S)NN=C(C2CC2)C2CC2)cc1)N1CCOCC1`, the inhibition was 1.01%.

Turning to `Cc1cc(Cl)ccc1OCCCC(=O)NCc1ccccn1`, the inhibition was 0.34%. For `O=[N+]([O-])/C(N=Nc1ccccc1)=N\Nc1ccccc1`, the inhibition was 0.56%. Regarding `OCCN1CCN(C(=S)c2ccc(-c3ccccc3)cc2)CC1`, the inhibition is 0.18%. Take `Cc1c(-c2ccccc2)cn2c1-c1ccc(C)n1CC2`: the inhibition was 0.83%. For `O=C(COc1ccc([N+](=O)[O-])cc1Cl)Nn1cnnc1`, the inhibition is 0.99%. Under `O=C(c1cccc(S(=O)(=O)N2CCCC2)c1)N(Cc1ccco1)C1CCS(=O)(=O)C1` (stereo not drawn) stands 0.31%; under `CCOc1ccc(/C=N/NC(=O)CSc2ccccn2)cc1O`, -0.92%.

`CCC(C)NCCOCCOc1ccc(Br)cc1C` (stereo not drawn): the inhibition is -0.24%. In the case of `CC(CC(=O)Nc1ccccc1)n1ccnc1` (stereo not drawn), the inhibition is 0.1%. Under `CC(=O)NC1=NN(C(C)=O)C(C)(c2ccc(C)cc2)S1` (stereo not drawn) stands 0.26%; under `CCOCCn1c(-c2ccccc2)nc2ccccc21`, -1.39%; under `Cc1ccc(C(C)(C)C)c(OCCCCN2CCCC2)c1`, -1.02%. As for `N#CC1=C(N)N(c2ccc(F)cc2)C(=O)C1`, the inhibition was 0.76%. Under `COCc1c(C(=O)OCc2c(C)noc2C)oc2ccccc12` stands 1.59%; under `O=C(Nc1ccc2cn[nH]c2c1)c1ccc(S(=O)(=O)N2CCOCC2)cc1`, 1.2%; under `CC(=O)C1(C)N(O)C(C)(C)C(c2cccs2)=[N+]1[O-]` (stereo not drawn), 0.19%. In the case of `CC(=O)N1CCN(S(=O)(=O)c2ccc(C)c([N+](=O)[O-])c2)C1C(C)C` (stereo not drawn), the inhibition was 0.34%.

Regarding `COc1ccc2[nH]c3ccc(OC)cc3c2c1`, the inhibition was -0.09%.

With `O=C(NNC(=O)C1CCN(c2ncccn2)CC1)c1ccccc1`, the inhibition is 1.78%. For `Cc1cc(NC(=O)CCC(=O)N(CC(=O)NCC2CCCO2)c2ccccc2C)no1` (stereo not drawn), the inhibition is 0.7%.

`Cc1ccc(SCCC(=O)Nc2cc(C)on2)cc1`: the inhibition is 1.3%. `COc1cc(/C=C/C(=O)OCC(=O)NC(=O)NCc2ccccc2)ccc1OCC#N`: the inhibition was 0.97%. In the case of `CN(C)C(=O)c1cc(Br)ccc1Cl`, the inhibition was 2.54%.

Consider `CCN(CC)CCOC(=O)c1ccc(NC(=O)CNC(=O)c2ccccc2)cc1`, for which the inhibition is 2.02%. Under `O=C(NC(=O)N1CCOCC1)c1ccccc1` stands 0.27%. Under `CCOC(=O)CSc1nc2sc3c(c2c(=O)[nH]1)CC(C)(C)OC3` stands 2.96% (active); under `Cc1nnc(SCC(=O)Nn2cnnc2)s1`, 0.16%.

Regarding `Cn1c(=O)c2cc(S(=O)(=O)NCCC(=O)Nc3ccc(F)cc3F)ccc2n(C)c1=O`, the inhibition is 2.78%. Under `CS/C(=C\[N+](=O)[O-])Nc1ccc(C)cc1` stands 1.47%; under `Cc1ccc(S(=O)(=O)NCC(=O)N(CC(=O)NC(C)(C)C)Cc2cccs2)cc1`, 1.04%; under `Cc1ccc2c(c1)NCC(C(=O)NC1CCC(C)CC1)O2` (stereo not drawn), 0.88%. For `COc1ccc(-c2csc(NC(=O)COC(=O)c3ccc(Br)o3)n2)cc1`, the inhibition was 0.82%. `O=[N+]([O-])c1ccccc1NCc1ccccc1Cl`: the inhibition is 0.13%. Under `COc1cccc(C2SCC(=O)N2c2cccc(C)c2)c1OC` (stereo not drawn) stands 0.28%; under `CCOc1ccc(S(=O)(=O)Nc2nccs2)cc1`, 1.47%. Consider `O=C(O)/C=C\C(=O)Nc1ccc(OCc2ccccc2)cc1`, for which the inhibition was 1.09%. Under `CCOc1cnc(C(=O)NNC(=O)c2ccccc2Br)o1` stands 1.53%; under `CCN1CCN(C(=O)CCN2C(=O)c3ccccc3C2=O)CC1`, 1.42%; under `Cc1ccc(C)c(NC(=S)NNC(=S)Nc2ccc(C(C)C)cc2)c1`, 0.16%. As for `Cc1cccc(C(=O)Nc2ccc(C(=O)/C=C/c3cccs3)cc2)c1`, the inhibition is -1.44%. Under `O=C(O)COc1nsnc1N1CCOCC1` stands 2.98% (active). Turning to `c1ccc(COc2nsnc2N2CCOCC2)cc1`, the inhibition is 1.4%.

As to `COc1cccc(Nc2nnc(SCC(=O)N3CC(=O)Nc4ccccc43)s2)c1`, the inhibition is 0.32%. As to `Cc1ccoc1C(=O)Nc1cccc(Oc2ccccc2)c1`, the inhibition is -1%. Under `CCOc1c(Br)cc(/C=C2\C(=O)N(CCC#N)N=C2C)cc1OC` stands 1.06%; under `N#Cc1c(NC(=O)c2ccc(N3CCOCC3)c([N+](=O)[O-])c2)sc2c1CCCC2`, 0.19%; under `O=C(c1ccco1)N1CCN(C(=O)C2CCCN(S(=O)(=O)c3cccc4nsnc34)C2)CC1` (stereo not drawn), 0.2%.

As for `COc1ccccc1-n1c(-c2cc(-c3ccco3)[nH]n2)n[nH]c1=S`, the inhibition was 1.16%. In the case of `Cc1nn(Cc2ccccc2Cl)c(C)c1NC(=O)Cn1nc([N+](=O)[O-])c(Cl)c1C`, the inhibition is -0.58%.
